Laboratory results: PubChem BioAssay AID1159580 (chemical genetic matrix, 2015)
The whole screen tested about 5,500 compounds, of which about 2,000 (36%) were called active. Inconclusive results (about 18%) are left out. No stated cut-off is given here; in the data, active means normalized growth mostly below about 0.91 (no sharp cut-off); inconclusive means no clear call, values can overlap the other calls; inactive means mostly above about 0.92. The list shows a part of the results.

Test: chemical genetic growth profiling, strain panel (AID 1159580);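 further: tested at 20 µM; growth read once vehicle control cultures reached saturation at 30 °C; 1 = growth at the plate median or of vehicle wells; lower values mean less growth of the strain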
Conditions: S. cerevisiae deletion strains, growth OD

Measured: normalized growth

CCN1CCC[C@H]1CNC(=O)c1c(O)c(Cl)cc(Cl)c1OC
inactive: locus YAL040C, strain CLN3, active compounds read low 1.01 | locus YCL061C, strain MRC1 (second series), active compounds read low 1 | locus YDR363W, strain ESC2, active compounds read low 1.03 | locus YER002W, strain NOP16, active compounds read low 0.998 | locus YGR229C, strain SMI1, active compounds read low 1.02 | locus YMR263W, strain SAP30, active compounds read low 1.01 | locus YMR307W, strain GAS1, active compounds read low 1 | locus YNL128W, strain TEP1, active compounds read low 1.03 | locus YNL175C, strain NOP13, active compounds read low 1.01 | locus YNL197C, strain WHI3, active compounds read low 1.01 | locus YNL224C, strain SQS1, active compounds read low 1.03 | locus YNL322C, strain KRE1, active compounds read low 1.02 | locus YOR083W, strain WHI5 (second series), active compounds read low 1.02 | locus YPL241C, strain CIN2, active compounds read low 0.996
